The values that follow come from PubChem BioAssay (NCI).

Each structure is given as a SMILES string. Compounds without any hit were thinned out: in the full panel of roughly 79,000, 15% have a hit. Unmarked numbers belong to inactive results. Calls of active or inactive are those of the source. No stated cut-off is given here; in the data, active means growth inhibition above about 70%; inactive means the rest.

A short description of this test: NCI Yeast Anticancer Drug Screen. Data for the bub3 strain (AID 167). The note with it: S. cerevisiae bub3 mutant strain, at 50.0 µM, hits give high values. As to the method:
Growth inhibition of yeast strains with defined genetic alterations is measured as a screen for potential anti-cancer activity. Selected strains with alterations in DNA damage repair or cell cycle control were exposed to compounds and growth inhibition was measured relative to vehicle treated controls. The strain used in this assay is bub3
Take `O=C(c1cc([N+](=O)[O-])cc([N+](=O)[O-])c1)N1CCCC1`: the growth inhibition is 16.4%.
Regarding `Cn1nc(Br)c(=O)n(C)c1=O`, the growth inhibition was 1.7%.
As for `O=C1N(c2cccc(F)c2)C(=O)N1c1cccc(F)c1`, the figure is -1.1%; as for `O=C1OC(c2ccccc2)(c2ccccc2)CC1c1ccccc1` (stereo not given), -4.25%.
As for `CC(C)(C)C(=O)/C=C(\OB(F)F)C(C)(C)C`, the figure is -15.8%; as for `Cc1cccc(Cl)c1N=Nc1c(C)nc(N)nc1-c1ccccc1`, 1.1%.
As for `O/N=C1\C(=C\c2ccc3c(c2)OCCO3)CCCC1C(NO)c1ccc2c(c1)OCCO2` (stereo not given), the figure is 16.9%; as for `O=C(NCCCN1CCCCCC1)C(c1ccccc1)C1CCCCC1` (stereo not given), 14.6%.
For `CN(C)/C(=N\N=C(/c1ccc(Cl)cc1)N(C)C)c1ccc(Cl)cc1`, the growth inhibition was -11.1%.
On to `O=c1[nH]c2ccc([N+](=O)[O-])cc2nc1/C=C(\O)c1ccccc1`, for which the growth inhibition is 3.75%.
Next, `C=C1N(C)c2ccccc2C1(C)C`: 6.2%; `CCCNC(=S)/N=C/c1c(O)c2ccccc2[nH]c1=O`: 6.8%; `CC1OC(=O)/C(=C\N(C)C)C1=O` (stereo not given): 7.75%.
Next, `COc1ccccc1C(CC(=O)c1ccccc1)Sc1ccccc1N` (stereo not given): 26.4%; `O=C(O)c1ccc(S(=O)(=O)N=Nc2c(O)[nH]c3ccccc23)cc1`: -37%; `COC(=O)CCC1(CCC(=O)OC)CCCCCCC(CCC(=O)OC)(CCC(=O)OC)C(=O)C1=O`: 5.25%.
Next, `Oc1ccccc1/C=N/c1nc(-c2ccccc2)cs1.[Co].[O-]c1ccccc1/C=N/c1nc(-c2ccccc2)cs1`: 5.35%.
Turning to `COC(=O)C(NC(=O)C(CC(=O)OC(C)(C)C)NC(=O)OC(C)(C)C)C(O)c1ccccc1` (stereo not given), the growth inhibition was -27.6%.
As for `Nc1nc(N)c2c(n1)NCN(OCCOc1ccc(Cl)cc1Cl)C2`, the figure is -14.8%.
In the case of `Cc1ccc(S(=O)(=O)NNc2nc(N3CCCCC3)nc(N3CCCCC3)n2)cc1`, the growth inhibition is -4.85%.
As for `CC(C)(C(=O)Cc1ccccc1)c1ccccc1`, the figure is 0.2%; as for `COC(=O)O[C@H]1CC[C@@]2(C)C(=CC[C@H]3[C@@H]4CC[C@H]([C@H](C)CCCC(C)C)[C@@]4(C)CC[C@@H]32)C1`, -11.8%.
With `O=c1c(SCc2ccc(Cl)cc2)c(SCc2ccc(Cl)cc2)cnn1-c1ccccc1`, the growth inhibition was -6.6%.
For `Cc1ccccc1NC(=O)Cc1csc2[n+]1C(=O)/C(=C\c1ccc3c(c1)OCO3)S2`, the growth inhibition is 11.2%.
As for `CCOC(=O)CNc1ccccc1[N+](=O)[O-]`, the figure is 13.1%; as for `O=C(O)c1c[nH]c2c(ccc3[nH]cc(C(=O)O)c(=O)c32)c1=O`, -40.7%; as for `C=CCOC(=O)C1CC=CCC1C(=O)OCC=C` (stereo not given), -3.95%.
As for `CCOC(=O)C(Cc1c[nH]c2ccccc12)NC(C)=O` (stereo not given), the figure is 41.9%.
With `CN(c1cn(C2CC[C@@H](CO)O2)c(=O)[nH]c1=O)C1CCCCC1` (stereo not given in full), the growth inhibition is 5.35%.
As for `CN(C)c1ccc(C2N(C)CCN2C)cc1`, the figure is -7.5%; as for `COc1ccc(/C=N/N2CCN(/N=C/c3ccc(OC)c(OC)c3)CC2)cc1OC`, -1.75%; as for `COC(=O)c1ccc(C(=O)OC)c2nc3ccccc3nc12`, 15.1%.
Next, `O=C(Oc1c(Cl)cc([N+](=O)[O-])cc1[N+](=O)[O-])Sc1ccccc1`: 99.5% (active); `Cc1ccc(C(=O)C[n+]2ccccc2)c(O)c1`: 4.65%; `O=S1Nc2ccccc2[C@H]2[C@@H]1[C@H]1O[C@@H]2c2ccccc21` (stereo not given in full): -6.6%.
As for `C=CCCCCCCCCC(=O)NCCCN1CCOCC1`, the figure is 85% (active).
In the case of `CN1CCN(C(=O)/C(=C/c2ccccc2)NC(=O)c2ccccc2)CC1`, the growth inhibition was 0.1%.
Regarding `CCOc1ccc(/C=C2\N=C(c3ccc([N+](=O)[O-])cc3)OC2=O)cc1`, the growth inhibition was 15.6%.
As for `O=P(O)(O)c1ccc(I)cc1`, the figure is -20.3%; as for `COC(=O)C([O][Ge]([CH3])([CH3])[CH3])c1ccccc1` (stereo not given), -12.9%.
